# Experimental data published in PubChem BioAssay (NCATS).
# Inconclusive results are not listed. Where a call stands in place of a potency, no number is given. Calls of active or inactive are those of the source. Unless noted, the call rests on the fitted dose curve; in most records, active means well fitted curve in the direction sought with a large enough effect; inconclusive means small, poorly fitted or top-dose-only effect, or another doubt; inactive means no such curve, though single readings can be large; an effect the other way counts as inactive or inconclusive.
# How the values were obtained:
# [1] = target: Phospholipid hydroperoxide glutathione peroxidase GPX4 (Homo sapiens) (UniProt P36969); assay: Primary qHTS Assay for Inhibitors of Recombinant Selenoprotein Glutathione Peroxidase 4 (GPX4) (AID 1845192); further: nearly all actives have a fitted effect of over 65% in size; further: potency means the concentration at half of the fitted maximal effect; on activity change, negative = inhibition: series mostly up to about 50 µM
# Chain of Phospholipid hydroperoxide glutathione peroxidase GPX4 (Homo sapiens) (P36969 whole entry, looked up): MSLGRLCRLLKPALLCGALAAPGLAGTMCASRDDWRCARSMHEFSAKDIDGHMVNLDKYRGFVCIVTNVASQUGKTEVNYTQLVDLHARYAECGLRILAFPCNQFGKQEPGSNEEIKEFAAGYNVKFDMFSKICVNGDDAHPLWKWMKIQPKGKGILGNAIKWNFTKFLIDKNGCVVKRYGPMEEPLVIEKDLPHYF
# Outline: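 GR-coupled readout: 100 nM GR, 1 mM GSH, 0.5 mM NADPH; NADPH fluorescence (ex 340/em 450 nm) read at t=0 and after 15 min RT. GPX4 200 nM, preincubated 30 min with compound; substrate 0.5 mM CHP.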
# [2] = target: Luciferin 4-monooxygenase (Photinus pyralis) (UniProt P08659); assay: Primary firefly luciferase (FLuc) qHTS assay for identification of artifact compounds. (AID 1845220); further: nearly all actives have a fitted effect of over 60% in size; on activity change, negative = inhibition: series mostly up to about 54 µM
# Outline: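 qHTS, 15 min compound preincubation with substrate (10 uM luciferin, 10 uM ATP) at RT, then 10 nM FLuc; 5 min; luminescence; % inhibition vs no-enzyme/DMSO controls, 4-parameter Hill fit.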
# [3] = Primary fluorescence-based thiol-reactive (MSTI) qHTS assay for identification of artifact compounds. (AID 1845221); further: nearly all actives have a fitted effect of over 65% in size; further: potency means the concentration at half of the fitted maximal effect;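 on activity change, negative = thiol reactive: series mostly up to about 54 µM; thiol-reactive compounds lower the probe fluorescence signal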
# Outline: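 Reactivity toward the thiol probe MSTI (4 uM) is scored by fluorescence at Ex/Em 525/598 nm after 1 h at room temperature. Acetyl-MSTI and MSTI define the activity scale.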
# [4] = test system: Nanoluciferase (engineered Oplophorus gracilirostris luciferase); assay: Primary Nanoluciferase (NLuc) qHTS assay for identification of artifact compounds. (AID 1845222); further: series mostly up to about 54 µM
# Outline: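 Luminescence read-out of secreted NLuc in S16 cell conditioned medium (1:55); compounds tested with 15 min RT preincubation, then Nano-Glo substrate 1:100, 5 min. % inhibition vs no-enzyme and DMSO controls, 4-parameter Hill fit.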
# [5] = Primary redox qHTS assay for identification of artifact compounds. (AID 1845223)
# Outline: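 Amplex Red (25 uM) and HRP (250 mU/mL) in HBSS, with compounds for 15 min, then 250 uM DTT for 30 min, room temperature, dark. Fluorescence 525/598 nm read; normalized to DMSO and 10 uM DA3003; Hill fit.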
# [6] = qHTS profiling for inhibitors of Plasmodium falciparum proliferation (AID 504749); further: potency means the concentration at half of the fitted maximal effect; nearly all actives have a fitted effect of over 60% in size; settings: P. falciparum in erythrocytes, SYBR Green DNA, 72 h
# Outline: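 Parasite proliferation within erythrocytes, 72 h exposure. Endpoint: SYBR Green I fluorescence after overnight lysis at room temperature. Controls: 0.29 uM artemisinin, DMSO.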
# [7] = qHTS drug screen for cell cycle checkpoint inhibitors in PARPi-resistant BRCA-mutant ovarian cancer cell lines. (AID 1963452; calls by dose curve); settings: PEO1/OlaR viability, CellTiter-Glo luminescence, 96 h, stronger effect = lower value
# Outline: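 PEO1, PEO4 and PEO1/OlaR ovarian cancer cells, 600 per well, exposed 96 h at 37C to a dilution series. Viability read by CellTiter-Glo luminescence, normalized to DMSO and empty wells; activity summarized as Z-AUC.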
# [8] = target: Cytochrome P450 3A4 (Homo sapiens) (UniProt P08684); assay: qHTS for inhibitors of CYP3A4 against the NCATS DSHEA and TCM libraries (AID 1919971);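 further: inhibition lowers luminescence from luciferin made by CYP3A4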
# Chain of Cytochrome P450 3A4 (Homo sapiens) (P08684 whole entry, looked up): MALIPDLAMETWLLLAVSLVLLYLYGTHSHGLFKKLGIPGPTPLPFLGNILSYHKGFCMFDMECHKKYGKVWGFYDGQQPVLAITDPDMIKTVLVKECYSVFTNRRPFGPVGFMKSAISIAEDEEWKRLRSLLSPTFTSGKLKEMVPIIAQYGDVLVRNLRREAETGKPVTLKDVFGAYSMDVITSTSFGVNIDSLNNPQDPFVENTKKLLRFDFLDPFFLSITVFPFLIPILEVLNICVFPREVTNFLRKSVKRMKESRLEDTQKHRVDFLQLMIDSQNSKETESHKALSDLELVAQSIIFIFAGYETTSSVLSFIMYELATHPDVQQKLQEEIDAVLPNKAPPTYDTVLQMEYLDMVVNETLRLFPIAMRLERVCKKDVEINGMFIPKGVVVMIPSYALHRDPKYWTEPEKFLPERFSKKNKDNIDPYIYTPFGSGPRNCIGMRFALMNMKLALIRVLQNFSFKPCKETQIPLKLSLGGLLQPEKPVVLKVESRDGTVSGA
# Outline: (§1)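 Luminescent P450-Glo format: compounds preincubated 15 min with enzyme and luciferin substrate, reaction run 30-45 min after NADPH regeneration solution. Intraplate controls: ketoconazole for CYP3A4 and CYP2C19, sulfaphenazole for CYP2C9.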
# [9] = target: Cytochrome P450 2D6 (Homo sapiens) (UniProt P10635); assay: qHTS for inhibitors of CYP2D6 against the NCATS DSHEA and TCM libraries (AID 1919972)
# Chain of Cytochrome P450 2D6 (Homo sapiens) (P10635 whole entry, looked up): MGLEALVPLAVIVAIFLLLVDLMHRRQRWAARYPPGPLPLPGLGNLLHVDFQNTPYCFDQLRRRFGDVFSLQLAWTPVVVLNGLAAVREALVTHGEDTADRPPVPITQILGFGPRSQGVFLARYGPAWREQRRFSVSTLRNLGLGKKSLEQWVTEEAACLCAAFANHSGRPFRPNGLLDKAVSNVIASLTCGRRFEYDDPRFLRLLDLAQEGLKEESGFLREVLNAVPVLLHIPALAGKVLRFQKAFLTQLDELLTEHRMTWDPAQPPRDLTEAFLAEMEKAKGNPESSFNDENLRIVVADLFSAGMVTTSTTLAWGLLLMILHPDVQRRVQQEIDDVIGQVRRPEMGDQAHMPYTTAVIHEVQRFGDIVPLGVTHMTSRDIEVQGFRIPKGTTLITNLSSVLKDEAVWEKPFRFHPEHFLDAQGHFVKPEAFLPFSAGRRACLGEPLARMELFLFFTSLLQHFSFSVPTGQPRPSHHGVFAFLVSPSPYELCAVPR
# Outline: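 Luminescent P450-Glo read-out of CYP2D6 turnover of a luciferin substrate after NADPH-driven reaction of 30-45 min at room temperature. Compounds were first preincubated 15 min with enzyme at titrated concentrations; quinidine was the intraplate control.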
# [10] = target: Cytochrome P450 2C9 (Homo sapiens) (UniProt P11712); assay: qHTS for inhibitors of CYP2C9 against the NCATS DSHEA and TCM libraries (AID 1919973);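 further: luminogenic pro-luciferin CYP2C9 substrate turned into luciferin with NADPH regeneration; series mostly up to about 34 µM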
# Chain of Cytochrome P450 2C9 (Homo sapiens) (P11712 whole entry, looked up): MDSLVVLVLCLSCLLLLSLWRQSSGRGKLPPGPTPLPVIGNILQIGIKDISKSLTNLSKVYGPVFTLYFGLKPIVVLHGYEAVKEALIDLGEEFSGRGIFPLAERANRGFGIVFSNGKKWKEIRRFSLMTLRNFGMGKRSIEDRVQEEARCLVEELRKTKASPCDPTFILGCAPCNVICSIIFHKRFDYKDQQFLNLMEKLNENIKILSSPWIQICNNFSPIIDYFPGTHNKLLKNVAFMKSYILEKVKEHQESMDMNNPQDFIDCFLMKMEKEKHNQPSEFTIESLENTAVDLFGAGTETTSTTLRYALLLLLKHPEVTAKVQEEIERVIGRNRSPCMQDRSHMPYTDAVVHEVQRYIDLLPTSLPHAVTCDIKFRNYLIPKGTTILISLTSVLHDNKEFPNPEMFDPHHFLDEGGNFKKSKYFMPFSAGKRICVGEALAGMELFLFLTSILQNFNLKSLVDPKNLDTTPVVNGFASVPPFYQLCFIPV
# Outline: as §1
# [11] = target: Cytochrome P450 2C19 (Homo sapiens) (UniProt P33261); assay: qHTS for inhibitors of CYP2C19 against the NCATS DSHEA and TCM libraries (AID 1919974);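 further: luminescence from luciferin released by CYP2C19 oxidation of a pro-luciferin substrate; potency means the concentration at half of the fitted maximal effect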
# Chain of Cytochrome P450 2C19 (Homo sapiens) (P33261 whole entry, looked up): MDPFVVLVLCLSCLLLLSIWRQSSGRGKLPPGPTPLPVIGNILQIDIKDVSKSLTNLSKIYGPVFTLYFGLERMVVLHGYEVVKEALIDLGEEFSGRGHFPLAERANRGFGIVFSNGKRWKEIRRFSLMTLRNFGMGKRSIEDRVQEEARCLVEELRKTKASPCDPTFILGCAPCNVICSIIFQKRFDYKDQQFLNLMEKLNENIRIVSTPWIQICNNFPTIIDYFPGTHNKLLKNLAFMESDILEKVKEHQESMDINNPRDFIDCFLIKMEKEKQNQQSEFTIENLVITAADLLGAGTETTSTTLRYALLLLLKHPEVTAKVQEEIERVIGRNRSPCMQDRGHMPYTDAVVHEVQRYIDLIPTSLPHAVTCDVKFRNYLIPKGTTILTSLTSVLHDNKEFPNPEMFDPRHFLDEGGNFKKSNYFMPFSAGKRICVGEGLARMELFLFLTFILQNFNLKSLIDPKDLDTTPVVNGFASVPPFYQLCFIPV
# Outline: as §1
# [12] = KB-3-1 P-gp reporter qHTS against the NCATS DSHEA and TCM libraries (AID 1919975)
# Outline: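 Cell viability by CellTiter-Glo luminescence following ~72 h compound exposure (concentration-response). Uses parental, non-P-gp-overexpressing KB-3-1 line, 500 cells/well in DMEM/10% FBS, attached ~4 h before dosing.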
# [13] = qHTS Counterscreen for compound interference against the NCATS DSHEA and TCM libraries (AID 1919978); settings: firefly luciferase detection reagent interference, luminescence;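 further: compounds preincubated with 1 µM D-luciferin or buffer before detection reagent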
# Outline: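 With 1 uM D-luciferin or phosphate buffer only, compounds at final 19.5 nM–39.8 uM were incubated for 15 min at room temperature. Luciferase detection reagent was then added, and luminescence was measured after a further 30 min at room temperature.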
# [14] = Dual reporter qHTS for agonist of Pregnane X Receptor (hPXR) against the NCATS DSHEA and TCM libraries: Fluorescence readout (AID 1920058)
# Outline: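 hPXR-Luc HepG2 cells, 2000/well in charcoal-stripped serum, attached 5 h, dosed for ~24 h at 37 °C. Fluorescence read is CellTiter-Fluor viability (Ex/Em 405/540 nm); rifampicin positive, tetraoctyl ammonium bromide (92 µM) cytotoxicity controls.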
# [15] = target: Nuclear receptor subfamily 1 group I member 2 (Homo sapiens) (UniProt O75469); assay: Dual reporter qHTS for agonist of Pregnane X Receptor (hPXR) against the NCATS DSHEA and TCM libraries: Luminescence readout (AID 1920059)
# Chain of Nuclear receptor subfamily 1 group I member 2 (Homo sapiens) (O75469 whole entry, looked up): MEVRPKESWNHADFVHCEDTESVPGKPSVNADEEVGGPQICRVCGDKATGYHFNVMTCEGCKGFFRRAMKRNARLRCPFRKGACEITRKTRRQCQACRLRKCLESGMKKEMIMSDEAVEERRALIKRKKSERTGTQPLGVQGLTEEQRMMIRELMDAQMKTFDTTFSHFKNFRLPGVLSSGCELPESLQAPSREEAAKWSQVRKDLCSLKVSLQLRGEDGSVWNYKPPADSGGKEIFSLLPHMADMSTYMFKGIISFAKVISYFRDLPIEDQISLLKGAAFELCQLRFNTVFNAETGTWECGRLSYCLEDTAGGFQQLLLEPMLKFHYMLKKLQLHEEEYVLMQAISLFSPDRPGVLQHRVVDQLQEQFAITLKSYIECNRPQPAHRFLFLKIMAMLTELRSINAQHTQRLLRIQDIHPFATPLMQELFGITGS
# Outline: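 hPXR-LucHepG2 cells in phenol red-free DMEM with 5% charcoal-stripped FBS, 2000 cells/well, attached 5 h, then exposed 24 h at 37C to compounds; rifampicin as positive agonist control (2.8 nM–92 uM). Luciferase luminescence read.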
# [16] = target: Nuclear receptor subfamily 1 group I member 2 (Homo sapiens) (UniProt O75469); assay: Dual reporter qHTS for antagonist of Pregnane X Receptor (hPXR) against the NCATS DSHEA and TCM libraries: Luminescence Readout (AID 1920060);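 further: HepG2 cells carrying hPXR luciferase reporter stimulated with rifampicin at 2 µM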
# Outline: (§2)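 In antagonist mode, 2 uM rifampicin was added to hPXR-Luc HepG2 cells alongside test substances, incubated 24 h at 37 C; luminescence gave reporter activity, and CellTiter-Fluor fluorescence (405/540 nm) gave viability.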
# [17] = Dual reporter qHTS for antagonist of Pregnane X Receptor (hPXR) against the NCATS DSHEA and TCM libraries: Fluorescence Readout (AID 1920061)
# Outline: as §2
# [18] = measured here: PEO1 parental Z-AUC
structure (smiles),measurement,setting,value
CC(=O)O[C@H]1C(=O)[C@@]2(C)[C@H]([C@H](OC(=O)c3ccccc3)[C@]3(O)C[C@H](OC(=O)[C@H](O)[C@@H](NC(=O)c4ccccc4)c4ccccc4)C(C)=C1C3(C)C)[C@]1(OC(C)=O)CO[C@@H]1C[C@@H]2O,Potency,[1],inactive
same,"activity change, negative = inhibition",[2],-3.6% [at 11.6 µM] (inactive)
same,"activity change, negative = thiol reactive",[3],52.3% [at 11.5 µM] (inactive)
same,"activity, negative = inhibition",[4],4.66% [at 11.6 µM] (inactive)
same,redox activity (% of DA3003),[5],1.32% [at 11.5 µM] (inactive)
same,Potency,[6]; parasite line A,0.355 µM (active)
same,Potency,[6]; parasite line B,0.251 µM (active)
C[C@@H]1C[C@@H]2O[C@H]2/C=C\C=C\C(=O)Cc2c(Cl)c(O)cc(O)c2C(=O)O1,Potency,[1],inactive
same,Potency,[2],inactive
same,Potency,[4],inactive
NCc1c[nH]c(=S)n1[C@@H]1CCc2c(F)cc(F)cc2C1,Potency,[2],inactive
same,Potency,[4],inactive
same,Potency,[5],inactive
CCOc1ccc(NC(=S)N2CCC(C(O)(c3ccccc3)c3ccccc3)CC2)cc1,Potency,[2],inactive
same,Potency,[4],inactive
same,Potency,[5],inactive
Cc1nc([C@](C)(O)CO)sc1-c1cnc(N)c(O[C@H](C)c2cc(F)ccc2-n2nccn2)c1,Potency,[1],inactive
same,Potency,[2],inactive
same,Potency,[3],inactive
same,Potency,[4],inactive
same,Z-AUC,[7],1.59 (inactive)
same,Z-AUC,[7]; [18],0.437
same,Z-AUC,[7]; measured here: PEO4 Z-AUC,-0.14
CN(C)CCCCC(=O)Nc1ccc(NC(=S)NC(=O)c2ccc(C(C)(C)C)cc2)cc1,Potency,[2],inactive
same,Potency,[3],inactive
same,Potency,[4],inactive
same,Potency,[5],inactive
CC(C)=CCC[C@](C)(O[C@@H]1O[C@H](CO[C@@H]2O[C@H](CO)[C@@H](O)[C@H](O)[C@H]2O)[C@@H](O)[C@H](O)[C@H]1O)C1CC[C@]2(C)[C@@H]1[C@H](O)CC1[C@@]3(C)CC[C@H](O[C@@H]4O[C@H](CO)[C@@H](O)[C@H](O)[C@H]4O[C@@H]4O[C@H](CO)[C@@H](O)[C@H](O)[C@H]4O)C(C)(C)[C@@H]3CC[C@]12C (some centres not stated),Potency,[1],inactive
same,"activity change, negative = inhibition",[2],-9.29% [at 11.6 µM] (inactive)
same,"activity change, negative = thiol reactive",[3],44.5% [at 11.5 µM] (inactive)
same,"activity, negative = inhibition",[4],0.108% [at 11.6 µM] (inactive)
same,redox activity (% of DA3003),[5],5.05% [at 11.5 µM] (inactive)
same,outcome,[8],inactive
same,outcome,[9],inactive
same,outcome,[10],inactive
same,Potency,[11],1 µM (active)
same,outcome,[12],inactive
same,max response,[13],-2.77% (inactive)
same,outcome,[14],inactive
same,outcome,[15],inactive
same,outcome,[16],inactive
same,outcome,[17],inactive
COc1ccc(C2=N[C@@H](c3ccc(Cl)cc3)[C@@H](c3ccc(Cl)cc3)N2C(=O)N2CCNC(=O)C2)c(OC(C)C)c1,Potency,[1],inactive
same,Potency,[2],inactive
same,Potency,[4],inactive
same,Potency,[5],inactive
CC(=O)SCC(=O)c1ccc(NS(=O)(=O)c2ccc(OCCCN(C)C)cc2)nc1,Potency,[1],inactive
same,Potency,[2],inactive
same,Potency,[4],inactive
same,Potency,[5],inactive
Cc1cnc(Nc2ccc(F)cc2Cl)nc1-c1c[nH]c(C(=O)NC(CO)c2cccc(Cl)c2)c1 (configuration not stated),Potency,[2],inactive
same,Potency,[3],2.67 µM (active)
same,Potency,[4],inactive
O=C1OCC(c2ccccc2)=C1Cc1ccccc1,Potency,[1],inactive
same,Potency,[2],inactive
same,Potency,[3],inactive
same,Potency,[5],inactive
CC(C)c1c2cc(-c3ccnc(NC4CCC(NC5CCOCC5)CC4)n3)ccc2nn1C (configuration not stated),Potency,[1],9.04 µM (active)
same,Potency,[2],inactive
same,Potency,[3],inactive
same,Potency,[4],inactive
same,Potency,[5],inactive
same,Z-AUC,[7],-1.95 (inactive)
same,Z-AUC,[7]; [18],-2.05
same,Z-AUC,[7]; measured here: PEO4 Z-AUC,-1.88
CCc1c(C)nc2c(-c3cnn(-c4cc(CO)ccn4)c3)c[nH]n2c1=O,Potency,[2],inactive
same,Potency,[4],inactive
same,Potency,[5],inactive
OC1CCC(Nc2ncc3nc(Nc4c(F)cc(F)cc4F)n([C@H]4CCOC4)c3n2)CC1 (some centres not stated),Potency,[1],20.2 µM (active)
same,Potency,[2],inactive
same,Potency,[4],inactive
same,Potency,[5],inactive
